# In publication PMC7862700, “An all-to-all approach to the identification of sequence-specific readers for epigenetic DNA modifications on cytosine”:
# Key:
# Assay in all cases: DAPPL (digital affinity profiling via proximity ligation, sequencing); 10 mM Tris-HCl pH 7.5, 50 mM NaCl, 1 mM DTT, 4% glycerol, room temperature, 30 min; GST-TFs on glutathione beads, 16-mer random dsDNA library, 0.1% formaldehyde crosslink after washing; high values mean tight binding
# Details in all cases: protein: recombinant; tags: N-terminal GST; dsDNA, one strand shown
# FLI1 = target: T1, FLI1 (Homo sapiens, UniProt Q01543 1-452)
# T1 sequence: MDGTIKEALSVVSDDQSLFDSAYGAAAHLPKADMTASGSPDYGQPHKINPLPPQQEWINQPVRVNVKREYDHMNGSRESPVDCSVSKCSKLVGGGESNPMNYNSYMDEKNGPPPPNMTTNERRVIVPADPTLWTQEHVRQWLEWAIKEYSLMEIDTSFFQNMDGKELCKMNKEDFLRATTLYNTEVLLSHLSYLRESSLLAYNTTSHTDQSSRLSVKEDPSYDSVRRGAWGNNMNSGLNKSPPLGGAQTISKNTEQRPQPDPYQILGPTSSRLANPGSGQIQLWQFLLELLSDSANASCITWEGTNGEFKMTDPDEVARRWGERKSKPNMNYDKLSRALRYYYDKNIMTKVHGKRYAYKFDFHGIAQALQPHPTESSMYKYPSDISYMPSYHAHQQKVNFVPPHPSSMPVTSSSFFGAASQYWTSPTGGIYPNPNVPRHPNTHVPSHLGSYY
# Outline: (§1)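 Human transcription factors carrying a GST fusion were produced in yeast, bound to glutathione beads, tagged with DNA barcodes and pooled together with a tag-only sample. Each pool was held with 200 nmole of a random double-stranded 16-mer DNA library in Tris/NaCl/DTT/glycerol buffer for 30 min at room temperature, then washed, crosslinked in 0.1% formaldehyde, proximity-ligated with BsaI/T4 ligase (1 h, 37 °C), PCR-amplified and sequenced on an Illumina NextSeq500. Binding signal is the read frequency of each hexamer for a given factor divided by its frequency in the tag-only sample.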
# ELK1 = target: T2, ELK1 (Homo sapiens, UniProt P19419 1-428)
# T2 sequence: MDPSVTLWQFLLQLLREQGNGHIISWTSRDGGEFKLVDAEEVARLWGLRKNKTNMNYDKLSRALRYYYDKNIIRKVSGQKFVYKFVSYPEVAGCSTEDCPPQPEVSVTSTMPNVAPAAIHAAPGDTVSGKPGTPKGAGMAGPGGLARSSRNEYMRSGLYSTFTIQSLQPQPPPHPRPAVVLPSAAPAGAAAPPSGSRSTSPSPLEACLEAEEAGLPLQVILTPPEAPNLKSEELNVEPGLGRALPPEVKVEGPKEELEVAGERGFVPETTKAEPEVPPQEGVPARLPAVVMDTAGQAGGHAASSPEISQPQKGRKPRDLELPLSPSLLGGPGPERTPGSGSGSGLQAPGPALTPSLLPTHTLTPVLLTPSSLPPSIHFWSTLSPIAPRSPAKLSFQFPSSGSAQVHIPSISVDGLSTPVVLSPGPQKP
# Outline: as §1
# GABPA = target: T3, GABPA (Homo sapiens, UniProt Q06546 1-454)
# T3 sequence: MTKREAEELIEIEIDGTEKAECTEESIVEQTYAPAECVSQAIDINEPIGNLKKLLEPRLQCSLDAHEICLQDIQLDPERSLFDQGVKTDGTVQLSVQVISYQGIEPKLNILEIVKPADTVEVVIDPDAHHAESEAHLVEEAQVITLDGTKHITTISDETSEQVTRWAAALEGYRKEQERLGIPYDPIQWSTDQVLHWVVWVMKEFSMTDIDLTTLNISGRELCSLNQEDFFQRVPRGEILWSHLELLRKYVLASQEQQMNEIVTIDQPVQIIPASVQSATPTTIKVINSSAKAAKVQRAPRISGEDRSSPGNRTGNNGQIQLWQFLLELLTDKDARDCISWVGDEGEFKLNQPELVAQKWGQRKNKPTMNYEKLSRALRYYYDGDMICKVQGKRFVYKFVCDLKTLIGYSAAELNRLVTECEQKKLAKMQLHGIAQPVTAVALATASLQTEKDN
# Outline: as §1
# ERG = target: T4, ERG (Homo sapiens, UniProt P11308 1-479)
# T4 sequence: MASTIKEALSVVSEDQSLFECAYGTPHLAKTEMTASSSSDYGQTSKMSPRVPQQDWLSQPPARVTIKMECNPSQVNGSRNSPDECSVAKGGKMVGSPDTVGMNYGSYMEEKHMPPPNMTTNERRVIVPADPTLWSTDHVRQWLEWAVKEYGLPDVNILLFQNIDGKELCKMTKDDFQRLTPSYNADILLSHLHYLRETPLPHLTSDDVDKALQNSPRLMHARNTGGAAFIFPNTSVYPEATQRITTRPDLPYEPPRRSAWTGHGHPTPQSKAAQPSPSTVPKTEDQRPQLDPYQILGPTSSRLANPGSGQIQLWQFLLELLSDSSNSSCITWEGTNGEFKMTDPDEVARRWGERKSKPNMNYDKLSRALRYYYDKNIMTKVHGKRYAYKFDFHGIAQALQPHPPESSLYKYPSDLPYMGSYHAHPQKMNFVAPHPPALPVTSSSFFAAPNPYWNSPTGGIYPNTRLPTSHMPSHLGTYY
# Outline: as §1
# ELF1 = ELF1 (Homo sapiens, UniProt P32519 1-619)
# ELF1, sequence (P32519 whole entry): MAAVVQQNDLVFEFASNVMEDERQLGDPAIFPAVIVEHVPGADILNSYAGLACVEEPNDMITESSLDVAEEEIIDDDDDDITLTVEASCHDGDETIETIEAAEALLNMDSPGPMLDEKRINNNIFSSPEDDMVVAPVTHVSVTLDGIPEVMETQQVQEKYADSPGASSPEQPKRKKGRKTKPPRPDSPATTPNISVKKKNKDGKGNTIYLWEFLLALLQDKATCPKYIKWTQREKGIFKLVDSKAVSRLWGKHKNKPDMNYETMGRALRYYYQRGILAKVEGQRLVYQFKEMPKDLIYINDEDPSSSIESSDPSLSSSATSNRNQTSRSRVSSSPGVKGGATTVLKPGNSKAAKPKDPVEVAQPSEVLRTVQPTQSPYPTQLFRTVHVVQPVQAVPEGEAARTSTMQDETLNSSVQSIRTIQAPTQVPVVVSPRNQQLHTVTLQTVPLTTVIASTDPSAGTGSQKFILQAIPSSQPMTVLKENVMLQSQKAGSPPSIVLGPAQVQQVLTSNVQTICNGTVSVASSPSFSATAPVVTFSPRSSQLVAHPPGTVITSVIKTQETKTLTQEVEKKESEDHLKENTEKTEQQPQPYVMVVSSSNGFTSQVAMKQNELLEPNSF
# Outline: as §1
# EHF = target: T5, EHF (Homo sapiens, UniProt Q9NZC4 1-300)
# T5 sequence: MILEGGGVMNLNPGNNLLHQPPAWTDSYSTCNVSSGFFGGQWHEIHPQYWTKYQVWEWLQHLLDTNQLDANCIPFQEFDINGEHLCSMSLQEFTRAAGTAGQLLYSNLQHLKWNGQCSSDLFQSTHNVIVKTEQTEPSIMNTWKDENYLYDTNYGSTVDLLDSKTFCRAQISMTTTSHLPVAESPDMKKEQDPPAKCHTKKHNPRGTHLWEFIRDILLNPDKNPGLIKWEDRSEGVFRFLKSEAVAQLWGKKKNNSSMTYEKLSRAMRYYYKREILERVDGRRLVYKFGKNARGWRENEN
# Outline: as §1
# SPI1 = SPI1 (Homo sapiens, UniProt P17947 1-270)
# Outline: as §1
# SPIB = SPIB (Homo sapiens, UniProt Q01892 1-262)
# SPIB, sequence (Q01892 whole entry): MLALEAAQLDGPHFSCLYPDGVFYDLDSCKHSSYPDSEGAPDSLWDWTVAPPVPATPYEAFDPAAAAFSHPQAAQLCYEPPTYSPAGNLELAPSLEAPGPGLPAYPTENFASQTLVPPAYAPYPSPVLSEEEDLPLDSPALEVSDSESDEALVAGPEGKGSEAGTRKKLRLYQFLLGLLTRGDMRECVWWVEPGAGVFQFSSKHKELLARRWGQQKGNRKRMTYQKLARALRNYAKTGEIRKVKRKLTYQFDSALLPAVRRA
# Outline: as §1
# ELK3 = target: T6, ELK3 (Homo sapiens, UniProt P41970 1-407)
# T6 sequence: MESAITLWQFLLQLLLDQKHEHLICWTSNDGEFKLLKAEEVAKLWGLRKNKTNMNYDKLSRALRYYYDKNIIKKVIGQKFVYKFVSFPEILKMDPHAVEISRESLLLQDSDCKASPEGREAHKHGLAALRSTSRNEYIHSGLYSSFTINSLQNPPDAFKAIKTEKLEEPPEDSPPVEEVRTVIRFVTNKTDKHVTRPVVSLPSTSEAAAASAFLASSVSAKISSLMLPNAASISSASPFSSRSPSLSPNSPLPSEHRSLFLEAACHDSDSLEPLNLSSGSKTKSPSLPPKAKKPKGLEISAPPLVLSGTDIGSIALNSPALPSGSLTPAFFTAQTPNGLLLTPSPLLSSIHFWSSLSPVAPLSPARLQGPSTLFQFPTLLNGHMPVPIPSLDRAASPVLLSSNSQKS
# Outline: as §1
# FEV = target: T7, FEV (Homo sapiens, UniProt Q99581 1-238)
# T7 sequence: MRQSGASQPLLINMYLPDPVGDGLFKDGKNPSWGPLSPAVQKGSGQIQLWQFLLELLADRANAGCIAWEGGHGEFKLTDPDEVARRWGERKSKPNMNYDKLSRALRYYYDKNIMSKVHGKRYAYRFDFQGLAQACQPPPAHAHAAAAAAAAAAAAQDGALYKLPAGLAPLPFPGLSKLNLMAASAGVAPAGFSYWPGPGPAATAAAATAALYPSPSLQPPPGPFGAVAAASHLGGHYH
# Outline: as §1
# ETV5 = ETV5 (Homo sapiens, UniProt P41161 1-510)
# ETV5, sequence (P41161 whole entry): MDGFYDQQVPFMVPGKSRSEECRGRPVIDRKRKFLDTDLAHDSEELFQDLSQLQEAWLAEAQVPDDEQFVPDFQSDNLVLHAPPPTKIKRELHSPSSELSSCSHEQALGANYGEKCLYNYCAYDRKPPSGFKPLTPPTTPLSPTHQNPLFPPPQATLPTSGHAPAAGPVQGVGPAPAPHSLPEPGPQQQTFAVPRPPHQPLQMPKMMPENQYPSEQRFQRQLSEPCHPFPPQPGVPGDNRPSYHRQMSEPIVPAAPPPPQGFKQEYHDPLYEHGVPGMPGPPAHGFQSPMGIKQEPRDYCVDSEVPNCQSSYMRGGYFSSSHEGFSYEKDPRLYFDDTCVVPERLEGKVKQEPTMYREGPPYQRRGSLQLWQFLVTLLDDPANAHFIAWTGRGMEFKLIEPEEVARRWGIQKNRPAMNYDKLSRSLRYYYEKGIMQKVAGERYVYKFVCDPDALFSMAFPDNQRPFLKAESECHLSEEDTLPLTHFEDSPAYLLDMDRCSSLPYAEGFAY
# Outline: as §1
# SPIC = target: T8, SPIC (Homo sapiens, UniProt Q8N5J4 1-248)
# T8 sequence: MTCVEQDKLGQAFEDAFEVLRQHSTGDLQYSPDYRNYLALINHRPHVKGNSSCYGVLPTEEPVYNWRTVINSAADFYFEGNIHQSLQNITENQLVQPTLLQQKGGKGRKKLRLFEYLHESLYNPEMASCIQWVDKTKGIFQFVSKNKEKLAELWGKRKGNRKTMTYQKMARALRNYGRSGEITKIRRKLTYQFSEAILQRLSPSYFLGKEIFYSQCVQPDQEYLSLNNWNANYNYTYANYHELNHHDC
# Outline: as §1
# ELF4 = ELF4 (Homo sapiens, UniProt Q99607 1-663)
# ELF4, sequence (Q99607 whole entry): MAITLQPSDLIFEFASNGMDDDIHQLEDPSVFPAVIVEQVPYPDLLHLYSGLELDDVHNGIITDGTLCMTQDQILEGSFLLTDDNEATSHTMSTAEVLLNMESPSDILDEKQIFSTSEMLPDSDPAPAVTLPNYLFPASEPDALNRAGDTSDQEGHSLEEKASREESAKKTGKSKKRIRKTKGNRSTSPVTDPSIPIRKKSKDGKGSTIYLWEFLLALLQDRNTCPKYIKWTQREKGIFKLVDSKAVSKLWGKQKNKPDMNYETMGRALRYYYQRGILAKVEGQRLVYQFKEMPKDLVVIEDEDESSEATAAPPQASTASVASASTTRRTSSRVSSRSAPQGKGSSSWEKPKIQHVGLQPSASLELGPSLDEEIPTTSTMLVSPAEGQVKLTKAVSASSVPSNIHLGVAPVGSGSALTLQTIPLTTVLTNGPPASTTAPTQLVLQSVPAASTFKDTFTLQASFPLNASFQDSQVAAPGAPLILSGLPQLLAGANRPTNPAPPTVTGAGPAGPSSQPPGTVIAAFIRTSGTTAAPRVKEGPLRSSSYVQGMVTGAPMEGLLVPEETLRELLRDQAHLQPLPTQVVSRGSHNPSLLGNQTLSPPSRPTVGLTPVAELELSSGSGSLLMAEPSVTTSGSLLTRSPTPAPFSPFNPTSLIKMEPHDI
# Outline: as §1
# ETV1 = ETV1 (Homo sapiens, UniProt P50549 1-477)
# ETV1, sequence (P50549 whole entry): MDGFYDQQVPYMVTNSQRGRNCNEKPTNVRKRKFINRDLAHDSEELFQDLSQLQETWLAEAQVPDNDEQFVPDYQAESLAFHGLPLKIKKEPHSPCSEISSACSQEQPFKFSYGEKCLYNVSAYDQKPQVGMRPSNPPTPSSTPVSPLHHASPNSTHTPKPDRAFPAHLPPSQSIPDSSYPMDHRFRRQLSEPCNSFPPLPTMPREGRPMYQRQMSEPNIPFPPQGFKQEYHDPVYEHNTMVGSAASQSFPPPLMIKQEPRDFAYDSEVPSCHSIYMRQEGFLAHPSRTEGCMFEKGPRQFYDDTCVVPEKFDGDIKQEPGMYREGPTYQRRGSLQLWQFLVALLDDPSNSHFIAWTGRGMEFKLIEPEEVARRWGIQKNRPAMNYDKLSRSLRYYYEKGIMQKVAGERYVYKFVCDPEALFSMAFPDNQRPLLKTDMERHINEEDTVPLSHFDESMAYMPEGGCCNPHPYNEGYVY
# Outline: as §1
# ERF = target: T9, ERF (Homo sapiens, UniProt P50548 1-548)
# T9 sequence: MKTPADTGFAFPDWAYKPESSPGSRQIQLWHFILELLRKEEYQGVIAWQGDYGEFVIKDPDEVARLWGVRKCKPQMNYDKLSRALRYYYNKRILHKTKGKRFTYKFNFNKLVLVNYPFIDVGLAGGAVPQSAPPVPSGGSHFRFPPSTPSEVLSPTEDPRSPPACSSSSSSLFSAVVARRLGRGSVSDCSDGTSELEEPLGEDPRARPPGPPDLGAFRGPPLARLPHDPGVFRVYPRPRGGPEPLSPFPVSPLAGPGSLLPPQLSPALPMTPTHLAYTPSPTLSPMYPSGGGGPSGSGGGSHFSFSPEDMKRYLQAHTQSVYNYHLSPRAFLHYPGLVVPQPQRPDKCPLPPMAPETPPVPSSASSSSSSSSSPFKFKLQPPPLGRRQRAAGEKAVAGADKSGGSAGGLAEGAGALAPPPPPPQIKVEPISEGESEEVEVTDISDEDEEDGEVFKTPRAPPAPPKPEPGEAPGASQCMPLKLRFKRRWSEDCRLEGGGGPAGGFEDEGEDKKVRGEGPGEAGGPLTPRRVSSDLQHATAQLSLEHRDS
# Outline: as §1
# ETV3L = target: T10, ETV3L (Homo sapiens, UniProt Q6ZN32 1-361)
# T10 sequence: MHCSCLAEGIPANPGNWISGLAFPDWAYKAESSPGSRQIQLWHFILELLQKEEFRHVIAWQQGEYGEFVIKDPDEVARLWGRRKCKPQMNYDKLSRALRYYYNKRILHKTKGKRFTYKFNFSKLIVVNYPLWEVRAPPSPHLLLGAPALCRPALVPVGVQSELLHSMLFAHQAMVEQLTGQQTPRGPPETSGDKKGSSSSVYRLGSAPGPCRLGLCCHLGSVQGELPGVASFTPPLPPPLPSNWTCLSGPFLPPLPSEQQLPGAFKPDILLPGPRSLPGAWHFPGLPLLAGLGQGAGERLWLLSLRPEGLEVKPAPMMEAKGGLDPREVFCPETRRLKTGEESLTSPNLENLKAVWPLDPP
# Outline: as §1
# ETS2 = target: T11, ETS2 (Homo sapiens, UniProt P15036 1-469)
# T11 sequence: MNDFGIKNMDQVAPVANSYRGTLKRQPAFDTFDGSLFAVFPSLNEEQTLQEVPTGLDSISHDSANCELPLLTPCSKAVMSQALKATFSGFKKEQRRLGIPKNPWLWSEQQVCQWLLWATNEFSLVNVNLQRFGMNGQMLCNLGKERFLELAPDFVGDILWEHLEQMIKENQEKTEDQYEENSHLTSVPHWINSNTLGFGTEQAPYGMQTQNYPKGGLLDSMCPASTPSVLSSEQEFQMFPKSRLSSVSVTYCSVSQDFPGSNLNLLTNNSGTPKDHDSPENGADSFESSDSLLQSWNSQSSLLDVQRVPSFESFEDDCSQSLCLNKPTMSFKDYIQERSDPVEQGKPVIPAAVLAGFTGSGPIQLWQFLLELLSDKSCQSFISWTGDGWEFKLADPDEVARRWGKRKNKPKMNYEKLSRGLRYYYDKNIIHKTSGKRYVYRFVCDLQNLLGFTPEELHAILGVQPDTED
# Outline: as §1
# ETV3 = target: T12, ETV3 (Homo sapiens, UniProt P41162-2 1-143)
# T12 sequence: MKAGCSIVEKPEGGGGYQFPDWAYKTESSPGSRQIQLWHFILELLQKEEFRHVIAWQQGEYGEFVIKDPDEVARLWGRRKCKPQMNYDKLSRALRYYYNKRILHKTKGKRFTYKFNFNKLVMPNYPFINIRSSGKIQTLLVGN
# Outline: as §1
# ETV6 = ETV6 (Homo sapiens, UniProt P41212 1-452)
# ETV6, sequence (P41212 whole entry): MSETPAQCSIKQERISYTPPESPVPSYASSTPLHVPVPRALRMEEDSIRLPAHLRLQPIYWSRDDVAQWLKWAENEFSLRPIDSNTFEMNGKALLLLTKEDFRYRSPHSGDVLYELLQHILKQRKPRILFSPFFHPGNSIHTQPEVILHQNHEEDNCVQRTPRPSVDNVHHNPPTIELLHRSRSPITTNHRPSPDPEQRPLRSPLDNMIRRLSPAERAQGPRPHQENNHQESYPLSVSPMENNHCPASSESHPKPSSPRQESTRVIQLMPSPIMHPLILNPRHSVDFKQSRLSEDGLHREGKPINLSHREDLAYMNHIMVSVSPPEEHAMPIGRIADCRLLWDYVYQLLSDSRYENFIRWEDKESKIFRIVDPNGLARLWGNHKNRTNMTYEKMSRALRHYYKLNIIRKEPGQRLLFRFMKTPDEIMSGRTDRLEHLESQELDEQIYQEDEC
# Outline: as §1
sequence,measurement,setting,value
GTCCCA,binding signal,FLI1,"1.03 fold enrichment (6-mer frequency, TF over GST control)"
same,binding signal,ELK1,"1.14 fold enrichment (6-mer frequency, TF over GST control)"
same,binding signal,GABPA,"1.11 fold enrichment (6-mer frequency, TF over GST control)"
same,binding signal,ERG,"1.17 fold enrichment (6-mer frequency, TF over GST control)"
same,binding signal,ELF1,"1.14 fold enrichment (6-mer frequency, TF over GST control)"
same,binding signal,EHF,"1.1 fold enrichment (6-mer frequency, TF over GST control)"
same,binding signal,SPI1,"1.13 fold enrichment (6-mer frequency, TF over GST control)"
same,binding signal,SPIB,"1.06 fold enrichment (6-mer frequency, TF over GST control)"
same,binding signal,ELK3,"1.18 fold enrichment (6-mer frequency, TF over GST control)"
same,binding signal,FEV,"1.12 fold enrichment (6-mer frequency, TF over GST control)"
same,binding signal,ETV5,"1.05 fold enrichment (6-mer frequency, TF over GST control)"
same,binding signal,SPIC,"1.12 fold enrichment (6-mer frequency, TF over GST control)"
same,binding signal,ELF4,"1.13 fold enrichment (6-mer frequency, TF over GST control)"
same,binding signal,ETV1,"1.14 fold enrichment (6-mer frequency, TF over GST control)"
same,binding signal,ERF,"1.12 fold enrichment (6-mer frequency, TF over GST control)"
same,binding signal,ETV3L,"1.13 fold enrichment (6-mer frequency, TF over GST control)"
same,binding signal,ETS2,"1.05 fold enrichment (6-mer frequency, TF over GST control)"
same,binding signal,ETV3,"1.07 fold enrichment (6-mer frequency, TF over GST control)"
same,binding signal,ETV6,"1.03 fold enrichment (6-mer frequency, TF over GST control)"
